The record followed here is PubChem BioAssay (NCI).

Some test systems named below: HCT-15 colon; HT29 colon; SNB-75 CNS; SNB-19 CNS; U251 CNS; PC-3 prostate; SK-MEL-5 melanoma; LOX IMVI melanoma; SK-MEL-28 melanoma; UACC-62 melanoma.
What all share (assay): NCI-60 one-dose screen, 48 h (100 = growth as untreated, 0 = no growth, -100 = all killed)
Details in all cases: 10 µM unless noted

About 83,000 compounds went through this panel and 20% of them were active in at least one assay; those are over-represented in the sample as a whole.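 Step 1: grow cells in 96-well plates. Step 2: add test compound at a single concentration. Step 3: incubate 48 h. Step 4: record percent growth.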 Values without a mark were called inactive. Activity calls are given as the source filed them. How the source made its calls: active means growth percent below 10; inactive means the rest.

On to `CCOC(=O)c1ccc(NC(=S)NC(=O)c2cccc(NC(=O)c3ccc(C)cc3)c2)cc1`, for which the growth in the assay on HCT-15 colon is 75.3%; in the assay with HT29 colon, 82.5%; in the assay on SNB-75 CNS, 73%; in the assay with SNB-19 CNS, 49.4%; in the assay on U251 CNS it was 2.07% (active); in the assay on PC-3 prostate, 77.5%. Besides, the results for the growth with SK-MEL-5 melanoma, in the assay on LOX IMVI melanoma and with SK-MEL-28 melanoma were 85.8%, 51.9% and 85.2%, respectively.

On to `Cc1ccc(C(=O)Nc2cc(-n3ccnc3C)cc(C(F)(F)F)c2)cc1C#Cc1cnc2cccnn12`, for which the growth in the assay on HCT-15 colon is 5.01% (active); with HT29 colon it was -16.8% (active); with SNB-75 CNS it was -28.1% (active); in the assay on SNB-19 CNS it was 30.3%; with U251 CNS it was 22.1%; with PC-3 prostate, 8.32% (active). The results for the growth in the assay with SK-MEL-5 melanoma, in the assay on LOX IMVI melanoma and with SK-MEL-28 melanoma were -67.6% (active), -80.2% (active) and -32.4% (active), respectively.

Take `Cc1nn(-c2ccccc2)c2nc(C)n(C(=O)N/N=C/c3cccc([N+](=O)[O-])c3)c(=O)c12`: the growth with HCT-15 colon was 63.5%; in the assay with HT29 colon, 88.6%; in the assay with SNB-75 CNS, 75.4%; in the assay with SNB-19 CNS, 94.1%; with U251 CNS it was 93.1%; in the assay with PC-3 prostate, 92.9%. Besides, the growth in the assay on SK-MEL-5 melanoma was 90.7%; with UACC-62 melanoma it was 73.5%; in the assay with LOX IMVI melanoma it was 82.7%; in the assay with SK-MEL-28 melanoma, 97.8%.

As for `O=C1c2cccc3c(N4CCN(c5ccccc5)CC4)ccc(c23)C(=O)N1c1cccc(-c2nn(-c3ccccc3)cc2-c2nc3ccccc3s2)c1`, the growth was 112% with HCT-15 colon; 116% in the assay on HT29 colon; 98.1% in the assay with SNB-75 CNS; 100% in the assay on SNB-19 CNS; 100% in the assay with U251 CNS; 85.9% with PC-3 prostate. Moreover, the growth in the assay with SK-MEL-5 melanoma was 99%; in the assay on LOX IMVI melanoma it was 94.5%; in the assay with SK-MEL-28 melanoma it was 104%.

For `CN1CCN(C(=O)Oc2cc3c(c4ccccc24)[C@H](CCl)CN3C(=O)c2cc3cc(OCCCN4CCC4)ccc3[nH]2)[C@@H]2CSSC[C@H]21`, the growth with HCT-15 colon is 2.11% (active); in the assay with HT29 colon, 2.15% (active); in the assay on SNB-75 CNS, -64.6% (active); in the assay with SNB-19 CNS, -64.6% (active); in the assay with U251 CNS, -42.8% (active); in the assay with PC-3 prostate, -12.2% (active). The growth in the assay on SK-MEL-5 melanoma is -74.1% (active); with LOX IMVI melanoma it was -61.6% (active); with SK-MEL-28 melanoma, -39.5% (active).

As to `CC1=C(C(=O)OCc2ccccc2)C(c2cccc3ccccc23)n2c(nc3ccccc32)N1` (stereo unspecified), the growth is 21.7% in the assay on HCT-15 colon; 3.87% (active) with HT29 colon; -15.1% (active) with SNB-75 CNS; 40.9% in the assay on SNB-19 CNS; 24.9% in the assay with U251 CNS; 22.8% with PC-3 prostate. For the same compound, the growth in the assay on SK-MEL-5 melanoma was 3.71% (active); in the assay with LOX IMVI melanoma, 36.1%; with SK-MEL-28 melanoma it was 50.5%.

On to `Nc1nn2c(-c3cc4ccccc4oc3=O)ccnc2c1N=Nc1ccccc1`, for which the growth with HCT-15 colon is 82.5%; with HT29 colon, 124%; in the assay on SNB-75 CNS, 40%; with SNB-19 CNS, 4.86% (active); in the assay with U251 CNS, 6.17% (active); in the assay with PC-3 prostate, 82.5%. In addition, the growth was 67.6% in the assay on SK-MEL-5 melanoma, 92.7% in the assay with UACC-62 melanoma, 34% in the assay on LOX IMVI melanoma and 90.2% in the assay with SK-MEL-28 melanoma.

Turning to `C[C@H]1[C@@H](CC(=O)N[C@@H](Cc2coc3ccccc23)B(O)O)O[C@@H]2OC3(C)CC[C@H]4[C@H](C)CC[C@@H]1[C@@]24O3`, the growth in the assay with HCT-15 colon was -51.7% (active); with HT29 colon it was -57.4% (active); with SNB-75 CNS, -19% (active); with SNB-19 CNS, 35%; in the assay with U251 CNS, 25.2%; with PC-3 prostate, 28.5%. Besides, the values for the growth in the assay with SK-MEL-5 melanoma, in the assay with LOX IMVI melanoma and in the assay on SK-MEL-28 melanoma were -83.4% (active), -72.7% (active) and 5.12% (active), respectively.

For the compound `O=C(CSc1nnc(-c2ccc(-c3nc4ccccc4[nH]3)cc2)o1)Nc1ccc(Br)cc1`, the growth with HCT-15 colon is 17.5%; in the assay on HT29 colon, 22.6%; in the assay on SNB-75 CNS, 63.3%; with SNB-19 CNS, -46.2% (active); in the assay with U251 CNS it was -81.6% (active); in the assay on PC-3 prostate, 12.4%. In addition, the growth was 21.6% in the assay on SK-MEL-5 melanoma, 30.5% in the assay with UACC-62 melanoma, -85.5% (active) in the assay with LOX IMVI melanoma and -63.6% (active) in the assay with SK-MEL-28 melanoma.

Regarding `Cc1cccc(C)c1Nc1nnc(-c2c[nH]c3ccccc23)o1`, the growth with HCT-15 colon was 97.6%; in the assay with HT29 colon it was 104%; in the assay on SNB-75 CNS it was 88%; with SNB-19 CNS it was 97.5%; with U251 CNS, 95.6%; in the assay with PC-3 prostate, 76.3%. Also, the growth with SK-MEL-5 melanoma was 94.1%; in the assay with UACC-62 melanoma, 83.2%; in the assay with LOX IMVI melanoma, 83.9%; in the assay on SK-MEL-28 melanoma it was 105%.

As to `CCOc1ccccc1[C@H]1C(C(=O)c2ccc(Cl)cc2)C2(N[C@@H]1c1ccccc1)C(=O)Nc1ccc(Cl)cc12` (stereo partly specified), the growth was 20.3% in the assay on HCT-15 colon; 10.7% with HT29 colon; 30.7% in the assay on SNB-75 CNS; 37.7% with SNB-19 CNS; 36.3% in the assay on U251 CNS; 9.44% (active) in the assay with PC-3 prostate. Moreover, the growth was 6.43% (active) in the assay on SK-MEL-5 melanoma, 13.2% with LOX IMVI melanoma and 41.2% in the assay with SK-MEL-28 melanoma.

For `Fc1ccccc1CNc1nc(SCCN2CCOCC2)nc2c1cnn2CC(Cl)c1ccc(Br)cc1` (stereo unspecified), the growth in the assay on HCT-15 colon was -53.3% (active); with HT29 colon, -33.6% (active); in the assay on SNB-75 CNS it was 50.1%; in the assay on SNB-19 CNS, 52.6%; with U251 CNS it was 37.8%; with PC-3 prostate it was 30.3%. The values for the growth in the assay on SK-MEL-5 melanoma, in the assay on LOX IMVI melanoma and with SK-MEL-28 melanoma were -76% (active), 1.88% (active) and 22%, respectively.

As to `COc1ccc(N=Nc2c(N)nn3c(-c4ccc(OC)c(OC)c4)ccnc23)cc1`, the growth in the assay on HCT-15 colon is 91.7%; with HT29 colon, 68.5%; in the assay with SNB-75 CNS, 82.3%; in the assay on SNB-19 CNS, 74.1%; in the assay on U251 CNS, 69.3%; with PC-3 prostate, 87.5%. Besides, the growth is 77.4% in the assay on SK-MEL-5 melanoma, 86.1% in the assay with LOX IMVI melanoma and 86.4% in the assay with SK-MEL-28 melanoma.
